CHX counter = Cycloheximide Counterscreen for Small Molecule Inhibitors of Shiga Toxin; cell reporter, cycloheximide protein synthesis inhibition counterscreen; max response, %; 12% of 300,000 active; AID 2314, 2010; in the data active = max response mostly above about 13%, no sharp cut-off; inactive = mostly below about 14%; also: read at 38.3 µM for the half of the compounds with a filed dose
Pf growth 96h = Primary qHTS for delayed death inhibitors of the malarial parasite plastid, 96 hour incubation; 6.9% of 320,000 active; P. falciparum luciferase reporter growth, 96 h; Potency, µM (top dose mostly 28.7 µM), actives largely listed as inhibitors
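Erythrocytes infected with luciferase-expressing P. falciparum were dispensed at 2% hematocrit and 0.05% parasitemia (final), then incubated with compounds 96 hours at 37 C in 5% CO2. Luminescence after detection reagent addition reported growth.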
LmPK inhibitor = qHTS Assay for Inhibitors of Leishmania Mexicana Pyruvate Kinase (LmPK) | Q27686 | purified LmPK, Kinase-Glo ATP luminescence, 1 h | Potency, µM (titrated, usually from 57.5 µM), actives largely listed as inhibitors | 0.37% of 290,000 active | AID 1721, 2009
Target sequence (Q27686 whole entry, looked up): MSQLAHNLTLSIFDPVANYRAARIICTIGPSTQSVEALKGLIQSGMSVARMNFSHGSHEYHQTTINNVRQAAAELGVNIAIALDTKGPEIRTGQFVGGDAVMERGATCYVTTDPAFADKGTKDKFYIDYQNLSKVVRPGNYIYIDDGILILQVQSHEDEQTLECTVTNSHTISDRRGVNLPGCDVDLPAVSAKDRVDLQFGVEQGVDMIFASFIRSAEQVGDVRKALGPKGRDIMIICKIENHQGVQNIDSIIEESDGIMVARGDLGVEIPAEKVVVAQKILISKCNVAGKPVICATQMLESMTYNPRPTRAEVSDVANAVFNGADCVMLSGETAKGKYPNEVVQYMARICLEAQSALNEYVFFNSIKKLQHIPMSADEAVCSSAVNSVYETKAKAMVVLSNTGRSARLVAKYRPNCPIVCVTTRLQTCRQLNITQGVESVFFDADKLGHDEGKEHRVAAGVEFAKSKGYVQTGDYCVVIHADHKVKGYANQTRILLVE
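Purified LmPK (0.1 nM) with 0.5 mM PEP and 0.1 mM ADP in imidazole buffer pH 7.2 with MgCl2/KCl, 1 h at room temperature. ATP formed was read by luciferase luminescence and normalized to no-enzyme and uninhibited controls.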
Shiga toxin inh = A qHTS for Small Molecule Inhibitors of Shiga Toxin. Vero cells, Shiga toxin protein synthesis inhibition reporter. inhibition, % at 38.7 µM. 9.2% of 290,000 active; in the data active = inhibition mostly above about 28%, no sharp cut-off; inactive = mostly below about 43%
Pf growth 48h = Primary qHTS for delayed death inhibitors of the malarial parasite plastid, 48 hour incubation; P. falciparum luciferase growth in erythrocytes, 48 h; Potency, µM (titrated, usually from 28.7 µM), hits mostly inhibitors; 5.9% of 310,000 active
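Read-out is firefly luciferase luminescence from an integrated reporter in P. falciparum, so falling signal marks reduced parasite growth. Infected erythrocytes were at 2% hematocrit and 0.1% parasitemia (final) in Albumax-supplemented RPMI 1640.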
Numbers stand for hits; [ ] = dose if it differs, or a comment. The list is not random: actives were taken first. Their share in the collection is about 22%. Unless noted, calls follow the shape of the dose curve; as a rule, active = well fitted inhibition curve with a large enough effect; inconclusive = small, poorly fitted or top-dose-only effect, or another doubt; inactive = no such curve, though single readings can be large or run the other way.

`Cc1nnc(SCC(=O)N(CCC#N)c2ccc3c(c2)OCCO3)s1` gave Pf growth 96h inconclusive and Pf growth 48h inactive.
CSc1ccccc1C(=O)Nc1ccccc1C was read as CHX counter inactive, Pf growth 96h inconclusive, LmPK inhibitor inactive, Shiga toxin inh inactive and Pf growth 48h inactive.
O=C(CSc1nnc(-c2cccc(F)c2)o1)N1CCCC1 was read as CHX counter 23.2, Pf growth 96h inactive, LmPK inhibitor inactive, Shiga toxin inh inactive and Pf growth 48h inactive.
Screening Cc1ccc(NC(=O)CN2c3cccc4cccc(c34)S2(=O)=O)cc1S(=O)(=O)N1CCOCC1 returned CHX counter inactive, Pf growth 96h 9.28µM, LmPK inhibitor inactive, Shiga toxin inh inactive and Pf growth 48h inconclusive.
For O=C(CC(Nc1ccc(F)cc1)C(=O)O)c1ccccc1 (stereo not given) the results were CHX counter 37, LmPK inhibitor inactive, Shiga toxin inh 41 and Pf growth 48h inactive.
COc1ccc(C(C)(C)NC(=O)C2CCC(=O)N(CCCN3CCCC3=O)C2)cc1 (stereo not given) was read as CHX counter inactive, Pf growth 96h inconclusive, LmPK inhibitor inactive, Shiga toxin inh inactive and Pf growth 48h inconclusive.
For C=C(C)COc1ccc(-c2nc(N)ncc2-c2ccc(Cl)cc2)c(O)c1 the results were CHX counter inactive, Pf growth 96h inconclusive, LmPK inhibitor inactive, Shiga toxin inh inactive and Pf growth 48h 13µM.
Cc1ccc(N/C=C/C(=O)c2ccc(C)cc2)cc1 was read as CHX counter 65, Pf growth 96h inactive, LmPK inhibitor inactive and Shiga toxin inh 124.
For O=C(Cn1nnc(-c2ccccc2)n1)N1CCCCC1 the results were CHX counter 38, Pf growth 96h inconclusive, LmPK inhibitor inactive, Shiga toxin inh 47 and Pf growth 48h inactive.
`COc1cc2[nH]c(=O)n(CCCC(=O)NCCc3ccccc3)c(=O)c2cc1OC` gave CHX counter inactive, Pf growth 96h 5.2µM, LmPK inhibitor inactive, Shiga toxin inh inactive and Pf growth 48h inconclusive.
For O=C(COC(=O)/C=C/c1cccc(F)c1)Nc1ncccn1 the results were CHX counter inactive, Pf growth 96h inactive, LmPK inhibitor inactive, Shiga toxin inh inactive and Pf growth 48h inactive.
For Cc1ccc(N(CC(=O)NCC2CCCO2)C(=O)Cn2nnc(-c3cccs3)n2)cc1 (stereo not given) the results were CHX counter inactive, Pf growth 96h inconclusive, LmPK inhibitor inactive, Shiga toxin inh inactive and Pf growth 48h inactive.
`CN(C)S(=O)(=O)c1cccc(NC(=O)Cn2cc(C(F)(F)F)cc(Cl)c2=O)c1` gave CHX counter inactive, Pf growth 96h inactive, LmPK inhibitor inactive, Shiga toxin inh 71 and Pf growth 48h inactive.
`COC(=O)c1[nH]c2cccc(Cl)c2c1NC(=O)CN1CCN(CCO)CC1` gave CHX counter inactive, Pf growth 96h inactive, LmPK inhibitor inactive, Shiga toxin inh inactive and Pf growth 48h inactive.
For O=C(Nc1ccccc1)Nc1cccc2cccnc12 the results were CHX counter 36, LmPK inhibitor inactive, Shiga toxin inh 122 and Pf growth 48h inactive.
O=C(NCc1ccccc1)c1noc2c1CCCC2 was read as CHX counter 44, Pf growth 96h inactive, LmPK inhibitor inactive, Shiga toxin inh inactive and Pf growth 48h inactive.
For O=C(Nc1ccc(C(=O)O)cc1)Nc1cccc2ccccc12 the results were CHX counter inactive, Pf growth 96h inactive, LmPK inhibitor inactive, Shiga toxin inh inactive and Pf growth 48h inactive.
CCOc1ccc(-n2nnc3c(=O)n(CC(=O)c4ccccc4)cnc32)cc1 was read as CHX counter inactive, Pf growth 96h inactive, LmPK inhibitor inactive, Shiga toxin inh inactive and Pf growth 48h inactive.
`CCN(CC)c1ccc(N=Nc2ncn[nH]2)cc1` gave CHX counter 34, Pf growth 96h inactive, LmPK inhibitor inactive, Shiga toxin inh 124 and Pf growth 48h inactive.
For Cn1c(CSc2ncn[nH]2)nc2ccccc21 the results were CHX counter inactive, Pf growth 96h inactive, LmPK inhibitor inactive, Shiga toxin inh inactive and Pf growth 48h inactive.
For CCCNc1nc(C)nc2c1cnn2CCc1ccccc1 the results were CHX counter 19, Pf growth 96h inactive, LmPK inhibitor inactive and Shiga toxin inh inactive.
For CCc1ccc(OCC(=O)O/N=C(\N)c2ccccn2)cc1 the results were CHX counter 54.3, Pf growth 96h inactive, LmPK inhibitor inactive, Shiga toxin inh 84.8 and Pf growth 48h inactive.
Screening Nc1ncnc(Nc2ccccc2Cl)n1 returned CHX counter 17, Pf growth 96h inactive, LmPK inhibitor inactive, Shiga toxin inh inactive and Pf growth 48h inactive.
Screening COC(=O)C1=C(C(=O)OC)[C@@H]2N(C)c3ccccc3[C@@]23C[C@@H](C(=O)OC)N(C(=O)c2cc(C)oc2C)C3=N1 returned CHX counter inactive, Pf growth 96h inconclusive, LmPK inhibitor inactive[11.5 µM], Shiga toxin inh inactive and Pf growth 48h inconclusive.
For Cc1[nH]c2ccccc2c1-c1nc2ccccc2[nH]1 the results were CHX counter 48.0, Pf growth 96h inactive, LmPK inhibitor inactive, Shiga toxin inh 56.4 and Pf growth 48h inconclusive.
Screening C=CCN=C(NC#N)SCc1ccccc1 returned CHX counter inactive, Pf growth 96h inactive, LmPK inhibitor inactive, Shiga toxin inh inactive and Pf growth 48h inactive.
Screening O=C(C1=C[C@@H](c2ccc(C(F)(F)F)cc2)C[C@@H](OCc2ccc(CO)cc2)O1)N1CCN(Cc2ccccc2)CC1 returned CHX counter inactive, Pf growth 96h inconclusive, LmPK inhibitor inactive, Shiga toxin inh inactive and Pf growth 48h inconclusive.
N#CC1(NC(=O)COc2cccnc2[N+](=O)[O-])CCCCC1 was read as Pf growth 96h inactive and Pf growth 48h inactive.
Screening CC(C)C[C@H](NC(=O)[C@@H]1Cc2ccccc2CN1)C(=O)Nc1ccc(C(C)C)cc1 returned CHX counter 22.6, Pf growth 96h inconclusive, LmPK inhibitor inactive, Shiga toxin inh inactive and Pf growth 48h inactive.
For CCc1ccc(Nc2nc(C)cc(C)n2)cc1 the results were CHX counter 52.6, Pf growth 96h inactive, LmPK inhibitor inactive, Shiga toxin inh 52.4 and Pf growth 48h inactive.
`NC(=O)c1ccc(-c2nnc(Nc3ccc(S(N)(=O)=O)cc3)c3ccccc23)cc1` gave CHX counter inactive, Pf growth 96h inactive, LmPK inhibitor inactive, Shiga toxin inh inactive and Pf growth 48h inconclusive.
`CC(Oc1ccc(F)cc1)C(=O)Nc1sc2c(c1C(=O)NCc1cccnc1)CCCC2` (stereo not given) gave CHX counter inactive, Pf growth 96h 6.57µM, LmPK inhibitor inactive, Shiga toxin inh inactive and Pf growth 48h 8.28µM.
Screening O=C(Cn1c2ccccc2c(=O)c2ccccc21)Nc1cccc(F)c1 returned CHX counter inactive, Pf growth 96h inconclusive, LmPK inhibitor inactive, Shiga toxin inh inactive and Pf growth 48h 14.7µM.
N#Cc1cccnc1N1CCC(C(N)=O)CC1 was read as CHX counter inactive, Pf growth 96h inactive, LmPK inhibitor inactive, Shiga toxin inh inactive and Pf growth 48h inactive.

Assay outcomes deposited in PubChem BioAssay by National Center for Advancing Translational Sciences (NCATS).
